High-throughput results from PubChem.
These entries were drawn from the full list.
aSyn UTR act: Activators via SNCA 5'UTR binding, MLPCN. alpha-synuclein 5'UTR reporter, activators screen. activity score, % (tested at 7.5 µM), hits read low. 300,000 tested, 7.1% active. AID 1814, 2009; in the data active means activity score below about -60%
Active calls of the source: *.

SMILES	aSyn UTR act
Oc1ccc(-c2nnc(-c3ccccc3)c(-c3ccccc3)n2)cc1	-201*
Cc1c(C(=O)NCc2cccnc2)sc2nc(-c3ccc(F)cc3)cn12	-144*
CCOc1ccc(C(=O)Oc2ccc(NC(C)=O)cc2)cc1	80
O=Cc1c(OCc2ccccc2)ccc2ccccc12	-131*
CCCN1CCC(=O)N([C@H](CSc2ccccc2)c2ccccc2)CC1	-72*
COc1ccc(-c2nc(SC)n(C(=O)c3ccco3)n2)cc1	-130*
COc1cccc2c1C(=O)c1c(O)c3c(c(O)c1C2=O)C[C@@](O)(C(=O)CO)C[C@@H]3O[C@H]1C[C@H](N)[C@H](O)[C@H](C)O1	109
COc1ccc(C2=NOC(COc3ccc4c(C)cc(=O)oc4c3)C2)c(OC)c1 (configuration not stated)	83
Fc1c(F)c(C(F)(F)F)c(F)c(F)c1N/N=C\c1cccs1	-73*
Cc1cc(C(=O)Nc2sc3c(c2C#N)CCC(C)C3)cs1 (configuration not stated)	-103*
Fc1ccc(Nc2nc(-c3cccnc3)cs2)cc1	-265*
COc1ccccc1N1CCN(C(=O)CSc2ccccc2)CC1	-82*
C=C1c2ccccc2NC(=S)N1Cc1ccc2c(c1)OCO2	-99*
CC(C)(C)N(Cc1ccccc1)C(=O)CN1C(=O)c2ccccc2C1=O	-97*
COc1ccc(NC(=S)NC(=O)c2ccccc2Cl)cc1	-130*
CNC(=O)c1c(NC(=O)c2nc3ccccc3s2)sc2c1CCC2	-256*
CCc1nnc(NC(=O)C=C(C)C)s1	-140*
Cc1cc(N2CCN(Cc3cn(C)nc3-c3ccccc3F)CC2)cc(C)n1	91
CC(=O)Nc1ccc(OCc2cccc3ccccc23)cc1	92
CCOc1ccc(Nc2cc(C)c3ccccc3n2)cc1	-85*
Cc1cccc(-c2cnn(-c3ccccc3)c2N)c1	-129*
COC(=O)N/N=C\c1ccc(OC/C=C/c2ccccc2)cc1	-95*
COc1ccc2nc(-n3c(C)ccc3C)sc2c1	-62*
Cc1ccc2c(COC(=O)C34CC5CC(CC(C5)C3)C4)cc(=O)oc2c1	-152*
O=C(O)CC(=O)Nc1ccc(Oc2ccc(C(F)(F)F)cn2)c(Cl)c1	65
SMILES	aSyn UTR act
CCC(=O)N1CCN(c2ccc(NC(=O)c3ccc([N+](=O)[O-])o3)cc2Cl)CC1	77
CSc1ccccc1NC(=O)COc1ccccc1Cl	-65*
CCS(=O)(=O)c1nnnn1-c1ccccc1S(C)(=O)=O	-174*
COc1ccc(NC(=S)Nc2cccc3cnccc23)cc1	-72*
O=C(NC1CC1)c1cccc(Nc2ccc(-c3ccc4c(c3)OCCO4)nn2)c1	-145*
CN(C)CCn1c(NC(=O)c2ccc(Cl)cc2)nc2ccccc21	-239*
c1ccc2c(c1)oc1c(Nc3ccc4c(c3)OCO4)ncnc12	-108*
O=C(Nc1ccccc1)Nc1ccc(F)cc1F	-115*
COc1cccc2sc3ccc(C#CC4(O)CCCCC4)cc3c(=O)c12	-191*
O=C(NC(=S)Nc1ccc(CN2CCOCC2)cc1)c1ccco1	-117*
C/C(=N/O)c1cccc(N2Cc3ccccc3C2)c1	-74*
Cc1nc(Nc2nc3ccccc3o2)nc2c1CCC2	71
O=C1OCCC1Sc1nnc(-c2ccc(Cl)cc2Cl)o1 (configuration not stated)	90
Cc1ccc(NC(=O)Nc2ccc3c(c2)nnn3C)cc1C	-66*
Nc1nc(-c2ccc3c(c2)OCCO3)cs1	-86*
Cc1ccc(/C=C2\CCC(C3CCCC3)C2=O)cc1 (configuration not stated)	-105*
O=C(COc1ccccc1)Nc1ccccc1F	-140*
CC(=O)N/C(N)=N/c1nc2cc([N+](=O)[O-])ccc2o1	-97*
O=C(Nc1ccc(OCC(F)(F)C(F)F)c(C(F)(F)F)c1)c1ccccc1	-101*
COc1ccc(C(=O)Nc2nc3ccc(OC)cc3s2)cc1	-277*
CCC1CCC(C(=O)NC(C(=O)Nc2ccc3c(c2)OCCO3)C(C)C)CC1 (configuration not stated)	-84*
O=C(CSc1ccccc1)NCCc1ccccc1	-62*
O=C(C(Cl)c1ccccc1)N1CCOCC1 (configuration not stated)	-65*
S=C(c1ccc(-c2ccc(Cl)cc2)o1)N1CCCCC1	-150*
CC1(C)Cc2nc3sc4c(SCC(=O)NCc5ccccc5)ncnc4c3cc2CO1	64
SMILES	aSyn UTR act
Nc1cc(-c2ccc(Cl)cc2)nn1-c1ccccc1	-138*
Brc1ccc(-c2nc(-c3ccncc3)no2)o1	-188*
O=C(Cc1ccccc1)NNC(=S)NC(=O)c1cccs1	75
O=C(Nc1ccc(N2CCCCC2)cc1)c1cccnc1Cl	-128*
CC(=O)c1cc(NC(=O)c2ccc(C)cc2)c(=O)oc1/C=C/N(C)C	-78*
CCc1ccccc1NC(=O)c1ccc(-c2csc(C)n2)cc1	-143*
Cc1ccc(NC(=S)NC(=O)c2ccc(Br)o2)c(C)c1	-181*
O=C(Nc1ccc(-c2nc3cc(Cl)ccc3o2)cc1)C1CCCO1 (configuration not stated)	-81*
O=P(O)(O)c1ccccc1OCCOCCOCCOCCOc1ccccc1P(=O)(O)O	-130*
O=C(N/N=C/C(Cl)=C/c1ccccc1)c1ccccc1F	-192*
Cc1ccc2nc(Cc3ccc(N)cc3)[nH]c2c1	-90*
Cc1nc(C(=O)Nc2ccccc2)sc1C1(C)CC(c2cccnc2)=NO1 (configuration not stated)	-111*
Cc1ccc2cc(CN(CCN(C)C)C(=O)Nc3ccc(Cl)cc3)c(=O)[nH]c2c1	-83*
COc1ccc(C)cc1Nc1nc(N)c2ccccc2n1	-102*
Cc1nc2ccccc2nc(=O)c1NNc1ccccc1	-241*
CCN(CC)C(=S)SSC(=S)N(CC)CC	97
Cc1cccc(NC(=O)Nc2ccc3c(c2)N(C)C(=O)CS3)n1	-83*
Cc1c(/C=C/C(=O)c2ccc(C(C)C)cc2)cnn1C	-92*
O=C(Nc1ccc(Cl)cc1)c1ccc2c(=O)n3c(nc2c1)CCCCC3	-120*
Cc1oc2cc3oc(=O)cc(C)c3cc2c1C	-88*
Cc1ccc(-c2csc(CC(N)=O)n2)cc1	-76*
COc1ccc(NC(=O)CSc2ccccn2)cc1	-79*
CSc1ccccc1OCc1cc(C(=O)N2CCCC(C)C2)no1 (configuration not stated)	-134*
O=C(O)c1cnn(-c2nc(-c3ccc(Cl)cc3)cs2)c1C(F)(F)F	-92*
Cc1cccc2c1OCC/C2=N\NC(=O)COc1ccccc1Cl	-79*
SMILES	aSyn UTR act
O=C(Nc1cccc(NC(=O)c2cccs2)c1)c1ccc([N+](=O)[O-])o1	-69*
CC(=O)c1cccc(NC(=O)c2ccc(Br)o2)c1	-71*
Cc1oc(=O)c(NC(=O)c2cccc(Cl)c2)cc1C(=O)c1ccccc1	-237*
COc1ccc(-n2nnnc2-c2cccc(OC)c2)cc1	64
O=S(=O)(Cc1cc(-c2ccc(Cl)cc2)no1)c1ccccc1	-173*
CC(C)(C)CC(=O)Nc1nnc(CCc2ccccc2)s1	-113*
CCCCC(=O)Nc1ccc2c(c1)nc1n2CCOC1	-77*
Fc1ccc2nc(Nc3nc4c(F)cccc4s3)sc2c1	-235*
